TDP1 cell CPT: growth inhibition of DT40 Tdp1-/-;hTDP1 cells with camptothecin (screen for TDP1 inhibitors) | chicken DT40 Tdp1-/-;hTDP1 cells + 20 nM CPT, ATP luminescence, 48 h | Potency, µM (doses to about 46.2 µM), most hits filed as inhibitors | actives 12% (n = 420,000) | AID 686979; also: nearly all actives have a fitted effect of over 55% in size
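Cell growth measured by CellTiter-Glo luminescence after a minimum 48 h, 37 C compound exposure with 20 nM CPT in Tdp1-knockout DT40 cells stably expressing hTDP1, seeded 400/well; qHTS titration format.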
HT1080 IDH1KD tx: HT-1080 IDH1 knockdown cell toxicity (counter line); AID 686971; Potency, µM (series often up to 46.1 µM), hits mostly cytotoxic; HT-1080 IDH1 knockdown viability, ATP luminescence, 48 h; actives 2% (n = 360,000)
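In this qHTS, HT-1080 cells depleted of IDH1 are exposed for 48 h at 37 °C to compound titrations. Toxicity is scored from CellTiter-Glo luminescence, with DMSO as full viability and medium alone as none.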
TGFb SMAD3 inh: TGF-b pathway inhibition | HepG2 CAGA-GFP TGF-b/SMAD3 reporter, GFP fluorescence, 18 h; TGF-beta stimulated, 500 pg/mL final | Potency, µM (highest dose often 46.1 µM), most hits filed as inhibitors | actives 1.2% (n = 410,000) | AID 588855; also: nearly all actives have a fitted effect of over 65% in size
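Cell-based qHTS in HEPG2 carrying a CAGA-GFP Smad reporter; compounds added before 500 pg/mL final TGF-beta, 18 h incubation at 37 degrees C, GFP fluorescence quantified per cell by imaging cytometry.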
DT40 TDP1 no CPT: qHTS for Inhibitors of human tyrosyl-DNA phosphodiesterase 1 (TDP1): qHTS in cells in absence of CPT; AID 686978, 2013; Potency, µM (top dose mostly 46.2 µM), actives largely listed as inhibitors; actives 15% (n = 420,000); DT40 Tdp1-/- hTDP1 cells, no CPT, ATP luminescence, 48 h; also: nearly all actives have a fitted effect of over 55% in size
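Chicken DT40 Tdp1-/- cells complemented with human TDP1, screened without camptothecin (DMSO vehicle only), 400 cells/well. Compounds pin-transferred, cells incubated at 37 °C for at least 48 hr. Growth read as ATP-dependent luminescence (CellTiter-Glo, 30 min at RT).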
HT1080-NT tox: kills 2HG-producing HT-1080-NT fibrosarcoma cells. HT-1080-NT fibrosarcoma viability, CellTiter-Glo ATP luminescence, 48 h. Potency, µM (highest dose often 46.1 µM), hits mostly cytotoxic. actives 1.6% (n = 360,000). AID 686970;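 also: NT is the 2HG producing partner of a matched IDH1 knockdown line; nearly all actives have a fitted effect of over 55% in size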
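Compounds were tested in concentration-response format on HT-1080-NT cells for 48 hours at 37 degrees C. Cell viability came from CellTiter-Glo luminescence; curves were classified by r2, response magnitude and activity.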
HepG2 viability: counter-screen for TGF-b inhibitors: cytotoxicity in HepG2 cells | HepG2 CAGA-GFP viability, ATP luminescence, 18 h | Potency, µM (top dose mostly 46.1 µM), usual class: cytotoxic | actives 0.76% (n = 410,000) | AID 588856
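CellTiter-Glo luminescence gave cytotoxicity after 18 hours at 37 degrees C. The cells were HepG2 CAGA-GFP in 1% FBS DMEM, stimulated with 500 pg/mL TGF-beta after compound addition. %Activity was normalised to no-cell wells (complete cell-killing) and DMSO (no toxicity), and curves were fitted and classified.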
Large screens that a line does not name were inactive. Rows were chosen to be rich in hits. Some 17% of all compounds tested hit in one or more screens of this group. Calls follow the shape of the dose curve; as a rule, active = well fitted curve in the direction sought with a large enough effect; inconclusive = small, poorly fitted or top-dose-only effect, or another doubt; inactive = no such curve, though single readings can be large; an effect the other way counts as inactive or inconclusive.

Cc1ccc(SCc2cc(=O)[nH]c(/N=C(\N)Nc3ccccc3Sc3ccccc3)n2)cc1	TDP1 cell CPT inconclusive, DT40 TDP1 no CPT 29µM
CCCCn1nnnc1C(CC)N1CCN(C/C=C/c2ccccc2)CC1 (stereo not drawn)	TDP1 cell CPT inconclusive, DT40 TDP1 no CPT inconclusive
CC(C)c1cc(CNC(=O)c2cc(COc3cncc(Cl)c3)on2)on1	TDP1 cell CPT inconclusive, DT40 TDP1 no CPT 18µM
COc1ccc(CN2CCN(Cc3cccn3-c3ncccn3)CC2CCO)c(C)c1C (stereo not drawn)	TDP1 cell CPT inconclusive, HT1080 IDH1KD tx inconclusive, DT40 TDP1 no CPT 9.2µM, HT1080-NT tox inconclusive
CCOC(=O)C1=C(O)/C(=C/c2cn(CC(=O)N3CCCC3)c3ccccc23)SC1=Nc1ccccc1	TDP1 cell CPT 18µM, DT40 TDP1 no CPT 18µM
Cc1cccc(C)c1NC(=O)c1nc(S(C)(=O)=O)ncc1N(Cc1ccc(C(C)(C)C)cc1)Cc1ccco1	TDP1 cell CPT inconclusive, DT40 TDP1 no CPT inconclusive (no result: HT1080 IDH1KD tx, HT1080-NT tox)
Cc1cccc(-c2nnc3n2N=C(c2ccccc2)CS3)c1	DT40 TDP1 no CPT inconclusive
CN(C)CCCN(C(=O)c1ccco1)c1nc2ccc(Cl)cc2s1	TDP1 cell CPT 18.4µM, HT1080 IDH1KD tx 18.4µM, TGFb SMAD3 inh inconclusive, DT40 TDP1 no CPT 16.4µM, HT1080-NT tox inconclusive
Cc1ccc(C2Nc3ccccc3NC3=C2C(=O)CC(C)(C)C3)c(O)c1 (stereo not drawn)	none
CC(/C=N\NC(=O)Cn1c(C)nc2ccccc21)=C\c1ccccc1	TDP1 cell CPT 8.2µM, HT1080 IDH1KD tx 20.6µM, DT40 TDP1 no CPT 8.2µM, HT1080-NT tox 8.2µM
COc1c(Cl)cc(-c2noc(C)c2C(=O)NCCc2ccc(C)cc2)cc1Cl	DT40 TDP1 no CPT inconclusive
COc1ccc(C(=O)Nc2ccccc2C)cc1S(=O)(=O)N1CCOCC1	none
CN(C)S(=O)(=O)N1CCC(n2c(C(F)(F)F)nc3cccnc32)CC1	TDP1 cell CPT inconclusive (no result: HT1080 IDH1KD tx, HT1080-NT tox)
COc1ccc(C2c3[nH]c4ccccc4c3CC3C(=O)N(CCc4ccc(OC)c(OC)c4)CC(=O)N32)cc1 (stereo not drawn)	none (no result: HT1080 IDH1KD tx, TGFb SMAD3 inh, HT1080-NT tox, HepG2 viability)
COCCCNCC1C(Oc2ccc(Cl)cc2)C(=O)N1c1ccccc1C (stereo not drawn)	TDP1 cell CPT inconclusive, DT40 TDP1 no CPT 16µM
Cc1nc2ccc(NC(=O)c3cccc(C(F)(F)F)c3)cc2o1	TDP1 cell CPT 23µM, DT40 TDP1 no CPT inconclusive
O=C(c1ccccc1)c1ccc(OCC(O)CN2CCN(S(=O)(=O)N3CCCCC3)CC2)cc1 (stereo not drawn)	TDP1 cell CPT inconclusive, HT1080 IDH1KD tx inconclusive, DT40 TDP1 no CPT 18µM
Cc1ccc([C@@H]2CC=C(C(=O)O)CN2S(=O)(=O)c2ccccc2C)cc1	none
O=C(Cn1cc(COc2ccc(-n3cccc3)cc2)nn1)NS(=O)(=O)c1ccccc1C(F)(F)F	HT1080-NT tox inconclusive
CC(C)Cc1ccc(CN2CCCC(NC(=O)CCN3CCOCC3)C2)cc1 (stereo not drawn)	TDP1 cell CPT inconclusive, DT40 TDP1 no CPT inconclusive
COc1cccc(NC(=S)NCCC(c2ccccc2)c2ccccc2)c1	TDP1 cell CPT 21µM, TGFb SMAD3 inh inconclusive, DT40 TDP1 no CPT 13µM
Cc1ccc(NC(=O)CSc2ncnc3ccccc23)cc1S(=O)(=O)N1CCCCCC1	TDP1 cell CPT 26µM, TGFb SMAD3 inh inconclusive, DT40 TDP1 no CPT inconclusive
CCCN(CC(=O)Nc1ccccc1C)C(=O)CCl	TDP1 cell CPT 2.6µM, HT1080 IDH1KD tx 4.1µM, TGFb SMAD3 inh 5.6µM, DT40 TDP1 no CPT 2.1µM, HT1080-NT tox 8.2µM
COCCNC(=S)N(CCc1c(C)[nH]c2ccc(OC)cc12)Cc1cccnc1	none
Cc1ccc(C)c(S(=O)(=O)/N=C2\C=C(NS(=O)(=O)c3ccccc3)C(=O)c3ccccc32)c1	TDP1 cell CPT 16µM, TGFb SMAD3 inh inconclusive, DT40 TDP1 no CPT 16µM
Cc1ccc(S(=O)(=O)NN=Cc2ccccc2Cl)cc1	TDP1 cell CPT 23µM, DT40 TDP1 no CPT inconclusive
CCOc1ccc(NC(=O)CNC(=O)c2cn(-c3ccccc3OC)c(=O)c3ccccc23)cc1	none
c1ccc(-c2cc(-c3nnc4n3N=C(c3ccc5ccccc5c3)CS4)[nH]n2)cc1	TDP1 cell CPT inconclusive, HT1080 IDH1KD tx 18µM, TGFb SMAD3 inh inconclusive, DT40 TDP1 no CPT inconclusive, HT1080-NT tox inconclusive
O=C(Cn1nc(Cc2cccnc2)c2ccccc2c1=O)Nc1ccc(F)c(Cl)c1	TGFb SMAD3 inh inconclusive, DT40 TDP1 no CPT 16.4µM (no result: HT1080 IDH1KD tx, HT1080-NT tox)
CCN1CCN(c2ccc(S(=O)(=O)N3CCCCC3)cc2NC(=O)/C=C/c2cccc(OC)c2OC)CC1	TDP1 cell CPT inconclusive, TGFb SMAD3 inh inconclusive, DT40 TDP1 no CPT 16µM
COc1cc(C[C@@H]2NCCc3cc(O)c(O)cc32)cc(OC)c1OC	none (no result: HT1080 IDH1KD tx, TGFb SMAD3 inh, HT1080-NT tox, HepG2 viability)
CCOC(=O)N1CCN(C2CCCN(C(=O)c3ccccc3N(C)C)C2)CC1 (stereo not drawn)	none
CNC(=O)Nc1ccc2nc(C)oc2c1	none
O=C1C2CC=CCC2C(=O)N1c1ccc(NCCc2cccc(F)c2)c([N+](=O)[O-])c1 (stereo not drawn)	TDP1 cell CPT inconclusive, DT40 TDP1 no CPT 11.6µM
O=C(/C=C/c1ccccc1Cl)NCc1ccco1	TGFb SMAD3 inh inconclusive, DT40 TDP1 no CPT inconclusive
N=c1c2c(ncn1Cc1ccco1)Oc1cc(O)ccc1C2c1ccccc1 (stereo not drawn)	TDP1 cell CPT 18µM, DT40 TDP1 no CPT inconclusive
Cc1ccc(-c2nnc3n2N=C(c2ccccc2Br)CS3)cc1	TDP1 cell CPT 12µM, HT1080 IDH1KD tx inconclusive, TGFb SMAD3 inh inconclusive, DT40 TDP1 no CPT 8.2µM, HT1080-NT tox inconclusive
CCCOc1ccc(OC(=O)c2cn(-c3ccc(OC)cc3)c(=O)c3ccccc23)cc1	TDP1 cell CPT inconclusive, DT40 TDP1 no CPT 16µM (no result: HT1080 IDH1KD tx, HT1080-NT tox)
CN(C)c1ccc(/C=C/C(=O)c2cccnc2)cc1	none
CCOc1ccc(OCC)c(Nc2cc(C)nc3nc(-c4ccco4)nn23)c1	none (no result: TDP1 cell CPT, HT1080 IDH1KD tx, DT40 TDP1 no CPT, HT1080-NT tox)
COC(=O)N1CCC[C@@]2(CCN(Cc3cc(C(F)(F)F)cc(C(F)(F)F)c3)C2)C1	none (no result: HT1080 IDH1KD tx, TGFb SMAD3 inh, HT1080-NT tox, HepG2 viability)
COc1ccccc1CCc1nc2ccccc2n1C1CCN(C(=O)c2cc(C)nn2C)CC1	none (no result: HT1080 IDH1KD tx, TGFb SMAD3 inh, HT1080-NT tox, HepG2 viability)
Cc1cnc(-n2ncc(C(=O)N(C)CC3CCCN(C)C3)c2C2CC2)nc1-c1cccs1 (stereo not drawn)	none (no result: HT1080 IDH1KD tx, TGFb SMAD3 inh, HT1080-NT tox, HepG2 viability)
c1csc(CNc2ncnc3sccc23)c1	TDP1 cell CPT 5.2µM, HT1080 IDH1KD tx 26µM, DT40 TDP1 no CPT 5.2µM

Compound activity from PubChem.
